# Measured values from PubChem BioAssay (NCI).
# Values joined by “and” are separate entries in the source; they are usually repeats but may differ in a detail not shown here. Equal values may be shown once. About 83,000 compounds went through this panel and 20% of them were active in at least one assay; those are over-represented in the sample as a whole.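 Note: values are percent growth. 100 is the growth of untreated cells, values between 100 and 0 indicate rising inhibition; between -100 and 0 indicates cell death.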 Active and inactive are the calls of the source. How the source made its calls: active means growth percent below 10; inactive means the rest.
# Tests used:
# Assay in all cases: NCI-60 one-dose screen, 48 h (100 = growth as untreated, 0 = no growth, -100 = all killed)
# BT-549 breast = test system: BT-549 breast
# MDA-MB-435 melanoma = test system: MDA-MB-435 melanoma
# SW-620 colon = test system: SW-620 colon
# MCF7 breast = conditions: 10 µM unless noted
# HCT-116 colon = test system: HCT-116 colon
# HCC-2998 colon = conditions: 10 µM unless noted
# KM12 colon = test system: KM12 colon
# T-47D breast = conditions: 10 µM unless noted
smiles,measurement,setting,value
Nc1n[nH]c(=S)n1-c1ccc(Cl)cc1,growth,BT-549 breast; 10 µM unless noted,92.5% (inactive)
same,growth,MDA-MB-435 melanoma; 10 µM unless noted,112% (inactive)
same,growth,SW-620 colon; 10 µM unless noted,97% (inactive)
same,growth,MCF7 breast,90.8% (inactive)
same,growth,HCT-116 colon; 10 µM unless noted,95.4% (inactive)
same,growth,HCC-2998 colon,108% (inactive)
same,growth,KM12 colon; 10 µM unless noted,103% (inactive)
O=C1c2c(O)cc(O)cc2OC(c2ccc(O)c(O)c2)C1O (stereo unspecified),growth,T-47D breast,103% (inactive)
same,growth,MDA-MB-435 melanoma; 10 µM unless noted,111% (inactive)
same,growth,SW-620 colon; 10 µM unless noted,104% (inactive)
same,growth,MCF7 breast,102% (inactive)
same,growth,KM12 colon; 10 µM unless noted,114% (inactive)
CN1C(=O)C(N=Nc2ccc([N+](=O)[O-])cc2)SC1=S (stereo unspecified),growth,T-47D breast,50.9% (inactive) and 57.2% (inactive)
same,growth,MDA-MB-435 melanoma; 10 µM unless noted,75.8% (inactive) and 85.4% (inactive)
same,growth,SW-620 colon; 10 µM unless noted,49% (inactive) and 60.3% (inactive)
same,growth,MCF7 breast,82.4% (inactive) and 68.8% (inactive)
same,growth,HCT-116 colon; 10 µM unless noted,61.7% (inactive) and 70.5% (inactive)
same,growth,HCC-2998 colon,-0.382% (active)
same,growth,KM12 colon; 10 µM unless noted,48.2% (inactive) and 52.8% (inactive)
CNC(=O)c1ccc(C)c(-n2c(C)cc(OCc3ccc(F)cc3F)c(Br)c2=O)c1,growth,BT-549 breast; 10 µM unless noted,75.7% (inactive) and 76.4% (inactive)
same,growth,MDA-MB-435 melanoma; 10 µM unless noted,85.4% (inactive) and 99.4% (inactive)
same,growth,SW-620 colon; 10 µM unless noted,79.9% (inactive) and 95.9% (inactive)
same,growth,MCF7 breast,82.8% (inactive) and 90.5% (inactive)
same,growth,HCT-116 colon; 10 µM unless noted,68.1% (inactive) and 78.4% (inactive)
same,growth,HCC-2998 colon,67.5% (inactive) and 72.6% (inactive)
same,growth,KM12 colon; 10 µM unless noted,90% (inactive) and 92.5% (inactive)
O=C1CCN(Cc2ccccc2)C(=S)N1,growth,BT-549 breast; 10 µM unless noted,101% (inactive) and 117% (inactive)
same,growth,MDA-MB-435 melanoma; 10 µM unless noted,108% (inactive) and 105% (inactive)
same,growth,SW-620 colon; 10 µM unless noted,105% (inactive)
same,growth,MCF7 breast,119% (inactive) and 86% (inactive)
same,growth,HCT-116 colon; 10 µM unless noted,103% (inactive) and 106% (inactive)
same,growth,HCC-2998 colon,98.8% (inactive) and 99.9% (inactive)
same,growth,KM12 colon; 10 µM unless noted,104% (inactive) and 105% (inactive)
CCC(C)C1(C2CCCC2)NC(=O)NC1=O (stereo unspecified),growth,BT-549 breast; 10 µM unless noted,107% (inactive)
same,growth,MDA-MB-435 melanoma; 10 µM unless noted,121% (inactive) and 102% (inactive)
same,growth,SW-620 colon; 10 µM unless noted,112% (inactive) and 98.9% (inactive)
same,growth,MCF7 breast,99.3% (inactive) and 97.3% (inactive)
same,growth,HCT-116 colon; 10 µM unless noted,100% (inactive) and 112% (inactive)
same,growth,HCC-2998 colon,103% (inactive) and 102% (inactive)
same,growth,KM12 colon; 10 µM unless noted,106% (inactive) and 111% (inactive)
NC(=O)c1ccccc1OCC(O)CO (stereo unspecified),growth,T-47D breast,130% (inactive)
same,growth,MDA-MB-435 melanoma; 10 µM unless noted,90% (inactive)
same,growth,SW-620 colon; 10 µM unless noted,101% (inactive)
same,growth,MCF7 breast,94.1% (inactive)
same,growth,HCT-116 colon; 10 µM unless noted,112% (inactive)
same,growth,KM12 colon; 10 µM unless noted,115% (inactive)
Cc1cc(-c2ccc(NS(=O)(=O)c3ccccc3)c(C)c2)ccc1NS(=O)(=O)c1ccccc1,growth,T-47D breast,78.7% (inactive) and 105% (inactive)
same,growth,MDA-MB-435 melanoma; 10 µM unless noted,92.5% (inactive) and 102% (inactive)
same,growth,SW-620 colon; 10 µM unless noted,92.2% (inactive) and 108% (inactive)
same,growth,MCF7 breast,60.4% (inactive) and 82.9% (inactive)
same,growth,HCT-116 colon; 10 µM unless noted,70.7% (inactive) and 101% (inactive)
same,growth,HCC-2998 colon,100% (inactive) and 110% (inactive)
same,growth,KM12 colon; 10 µM unless noted,72.3% (inactive) and 90.1% (inactive)
CC(=O)Nc1ccc(O)cc1,growth,T-47D breast,116% (inactive) and 103% (inactive) and 93.9% (inactive)
same,growth,MDA-MB-435 melanoma; 10 µM unless noted,105% (inactive) and 109% (inactive) and 110% (inactive)
same,growth,SW-620 colon; 10 µM unless noted,106% (inactive) and 108% (inactive) and 103% (inactive)
same,growth,MCF7 breast,100% (inactive) and 68.3% (inactive) and 107% (inactive)
same,growth,HCT-116 colon; 10 µM unless noted,100% (inactive) and 120% (inactive) and 104% (inactive)
same,growth,KM12 colon; 10 µM unless noted,99.4% (inactive) and 38.3% (inactive) and 107% (inactive)
CO/N=C/C=C\C(=O)N/C=C/C[C@H]1/C=C/[C@H](O)/C=C\C=C\c2cccc(O)c2C(=O)O1,growth,T-47D breast,16.4% (inactive) and 17.4% (inactive)
same,growth,MDA-MB-435 melanoma; 10 µM unless noted,6.42% (active) and -15.8% (active)
same,growth,SW-620 colon; 10 µM unless noted,17.5% (inactive) and 8.83% (active)
same,growth,MCF7 breast,35.6% (inactive) and 26.1% (inactive)
same,growth,HCT-116 colon; 10 µM unless noted,21.3% (inactive) and 14.9% (inactive)
same,growth,KM12 colon; 10 µM unless noted,34.3% (inactive) and 20.8% (inactive)
O=C(N/N=C/c1ccccc1)N/N=C/c1ccccc1,growth,T-47D breast,114% (inactive) and 106% (inactive)
same,growth,MDA-MB-435 melanoma; 10 µM unless noted,104% (inactive) and 98.6% (inactive)
same,growth,SW-620 colon; 10 µM unless noted,106% (inactive) and 96% (inactive)
same,growth,HCT-116 colon; 10 µM unless noted,107% (inactive)
same,growth,HCC-2998 colon,101% (inactive) and 96.3% (inactive)
same,growth,KM12 colon; 10 µM unless noted,99.8% (inactive) and 102% (inactive)
CC#C[C@]1(O)CC[C@H]2[C@@H]3CCC4=CC(=O)CCC4=C3[C@@H](c3ccc4c(c3)OCO4)C[C@@]21C,growth,BT-549 breast; 10 µM,77.8% (inactive)
same,growth,BT-549 breast; 100 µM,-33.1% (active)
same,growth,MDA-MB-435 melanoma; 10 µM,94.7% (inactive)
same,growth,MDA-MB-435 melanoma; 100 µM,-35.6% (active)
same,growth,SW-620 colon; 10 µM,84.7% (inactive)
same,growth,SW-620 colon; 100 µM,4.2% (active)
same,growth,HCT-116 colon; 10 µM,78.4% (inactive)
same,growth,HCT-116 colon; 100 µM,-78.5% (active)
same,growth,KM12 colon; 10 µM,86.3% (inactive)
same,growth,KM12 colon; 100 µM,-42.3% (active)
